The values below come from PubChem BioAssay.

The structures appear in SMILES notation. Calls of active or inactive are those of the source. The rule behind the calls is not given here.

For this experiment, the target named is Pantothenate synthetase (Mycobacterium tuberculosis (strain ATCC 25618 / H37Rv)) (UniProt P9WIL5). The experiment is described as follows: Recombinant Mtb pantothenate synthetase (PanC) inhibitors, coupled enzyme, confirmatory (AID 375).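 Note: 0% = full reaction with vehicle and 100% = no enzyme background.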 The settings on record: coupled enzyme assay; at 10 µM, stronger effect = higher value.
Sequence of Pantothenate synthetase (Mycobacterium tuberculosis (strain ATCC 25618 / H37Rv)) (P9WIL5 whole entry, looked up): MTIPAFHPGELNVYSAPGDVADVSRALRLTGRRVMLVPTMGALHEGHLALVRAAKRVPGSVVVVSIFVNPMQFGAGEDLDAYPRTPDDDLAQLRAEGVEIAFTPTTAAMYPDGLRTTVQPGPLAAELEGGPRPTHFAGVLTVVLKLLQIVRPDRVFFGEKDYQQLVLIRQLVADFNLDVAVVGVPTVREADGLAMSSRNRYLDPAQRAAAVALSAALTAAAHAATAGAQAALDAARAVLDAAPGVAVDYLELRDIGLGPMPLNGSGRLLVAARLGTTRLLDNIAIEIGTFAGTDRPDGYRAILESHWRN
Regarding `CC(=O)C1=C(O)C(=O)N(Cc2cccnc2)C1c1ccccc1` (centres undefined), the inhibition was 3% (inactive).

For `CCOc1ccc(N(C)S(=O)(=O)c2ccc3[nH]cc(C(=O)NCC4CCCO4)c(=O)c3c2)cc1` (centres undefined), the inhibition was 0% (inactive).

As for `CCC(CC)n1[nH]c(=O)c2c(C)cc(C)nc21`, the inhibition is 3% (inactive).

In the case of `CCCCc1c(O)nc(SCC(=O)c2ccccc2)[nH]c1=O`, the inhibition was 0% (inactive).

`CN(CC(=O)NCCC1=CCCCC1)S(=O)(=O)c1ccc2c(c1)CCC(=O)N2`: the inhibition was 0% (inactive).

In the case of `Cc1ccc2cc(C#N)c(N3CCCC3)nc2c1C`, the inhibition was 4% (inactive).

Take `CC(=O)Nc1cccc(NC(=O)c2ccco2)c1`: the inhibition is 0% (inactive).

Take `Cc1ccc2[nH]c3c(c2c1)CN(C(=O)CN1CCN(c2cccc(C)c2C)CC1)CC3`: the inhibition was 0% (inactive).

As to `Cc1ccc2nc(C(F)(F)F)c(C#N)c(N)c2c1`, the inhibition is 7% (inactive).

`CCC(C)(C(=O)NC1CCCC1)N(C(=O)c1cnccn1)c1c(C)n(C)n(-c2ccccc2)c1=O` (centres undefined): the inhibition is 0% (inactive).

For `COc1ccc(CCNc2nc(N3CCOCC3)nc(N3CCOCC3)n2)cc1OC`, the inhibition was 0% (inactive).

For `COCCNC(=O)C(c1ccc(O)cc1)N(Cc1ccco1)C(=O)CCC(=O)Nc1nccs1` (centres undefined), the inhibition was 1% (inactive).

In the case of `COC(=O)Oc1c(Br)c(=O)oc2ccccc12`, the inhibition is 0% (inactive).

On to `Cc1cc(C)c2nc(C(F)(F)F)nc(NCCCN3CCCC3=O)c2c1`, for which the inhibition was 0% (inactive).

For the molecule `CCCSc1nnc(N2C(=O)CC(c3ccsc3)C3=C2CCCC3=O)s1` (centres undefined), the inhibition is 0% (inactive).

`Cc1cc(Cl)c(S(=O)(=O)Nc2ccc3c(c2)OCCO3)cc1OCC(N)=O`: the inhibition was 0% (inactive).

As for `C/C(=N\O)C(=O)NCCCNCCCN(C)C`, the inhibition was 2% (inactive).

`Cc1cnc(C(=O)OCC(=O)Nc2ccc(Oc3ccccc3)cc2)cn1`: the inhibition is 0% (inactive).

With `Cc1ccc2c(c1C)NC(=O)C2(O)CC(=O)c1ccc2c(c1)OCO2` (centres undefined), the inhibition is 0% (inactive).

`COc1ccc(-c2nnnn2C)cc1S(=O)(=O)NCc1ccccc1`: the inhibition was 1% (inactive).

With `C=CCSc1nnc(-c2cccnc2)o1`, the inhibition is 0% (inactive).

Turning to `Cc1cnc(C(=O)Nc2nnc(C(C)C)s2)cn1`, the inhibition is 0% (inactive).

With `CC(=O)N(CCN(C(C)=O)c1ccccc1)c1ccccc1`, the inhibition was 0% (inactive).

As for `CCOC(=O)N(C)c1ccc(C(O)(C(F)(F)F)C(F)(F)F)cc1`, the inhibition was 0% (inactive).

Regarding `O=S1(=O)C=CC(Nc2cccc(Cl)c2)C1` (centres undefined), the inhibition is 0% (inactive).

On to `CCc1ccccc1NC(=O)CSc1ncn[nH]1`, for which the inhibition is 0% (inactive).

As for `Cc1cccc2c1nc(-c1ccccc1)n1cnnc21`, the inhibition is 0% (inactive).

`Cc1cc(N)n2nc(-c3ccccc3)cc2n1`: the inhibition is 0% (inactive).

As to `Cc1ccc(/C(O)=C2/C(=O)C(=O)N(Cc3ccco3)C2c2cccs2)cc1` (centres undefined), the inhibition is 0% (inactive).

Consider `Cc1cc(C)n(-c2cc(N3CCOCC3)nc(-c3ccccc3)n2)n1`, for which the inhibition is 2% (inactive).

With `O=C(Cn1cc2c(n1)CCCCC2)N1CCc2ccccc2C1`, the inhibition was 0% (inactive).

As for `CC(C)C1C2=C(CC(C)(C)CC2=O)ON1c1ccccc1` (centres undefined), the inhibition is 1% (inactive).

Consider `CC1/C(=N/O)C(CN(C)C)C2CC1C2(C)C` (centres undefined), for which the inhibition was 0% (inactive).

In the case of `CCCCn1c2c(c3ccccc31)CCc1nonc1-2`, the inhibition was 1% (inactive).

Regarding `CCN(CC)c1ccc(C(=O)n2cnc3ccccc32)cc1`, the inhibition is 4% (inactive).

Consider `CCOc1ccc(-n2cc(C(=O)N3CCN(C)CC3)c3cc(OC)c(OC)cc3c2=O)cc1`, for which the inhibition is 0% (inactive).

As for `CCOC(=O)Cn1c(CN(C)Cc2ccccc2)nc2c1c(=O)n(C)c(=O)n2C`, the inhibition was 5% (inactive).

Turning to `Cc1ccc(S(=O)(=O)CCC(=O)Nc2ccc3c(c2)OCO3)cc1`, the inhibition is 6% (inactive).

Consider `Cc1ccccc1C(=O)Nc1c(C(=O)N2CCCC2)cnn1-c1ccccc1`, for which the inhibition was 8% (inactive).
